Reference: PMC6925144, “A prospective compound screening contest identified broader inhibitors for Sirtuin 1” (Scientific Reports, 2019)
In all, about 3,200 compounds were measured (“TSA(without NAD+) / Primary screening (TSA) / delta Tm (K)”: median about -0.07, highest 2% from about 0.37 on). Shown is part of a subset that was picked to be rich in the highest values.

Target: NAD-dependent deacetylase Sirtuin 1 (human, UniProt Q96EB6)
Test: primary screen, delta tm
Parameters: single well (n = 1)
Conditions: 10 µM
Method in brief: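 Thermal shift of Sirtuin 1 measured without NAD+, compound at 10 µM (n = 1); value is ΔTm, with hits defined as ΔTm > 0.45 K or < −1.5 K. Hits retested at 5, 10, 20 µM (n = 4) and counterscreened on bovine carbonic anhydrase and ABL1 SH2 domain.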

NAD-dependent deacetylase Sirtuin 1, sequence (Q96EB6 2-747 limits assumed): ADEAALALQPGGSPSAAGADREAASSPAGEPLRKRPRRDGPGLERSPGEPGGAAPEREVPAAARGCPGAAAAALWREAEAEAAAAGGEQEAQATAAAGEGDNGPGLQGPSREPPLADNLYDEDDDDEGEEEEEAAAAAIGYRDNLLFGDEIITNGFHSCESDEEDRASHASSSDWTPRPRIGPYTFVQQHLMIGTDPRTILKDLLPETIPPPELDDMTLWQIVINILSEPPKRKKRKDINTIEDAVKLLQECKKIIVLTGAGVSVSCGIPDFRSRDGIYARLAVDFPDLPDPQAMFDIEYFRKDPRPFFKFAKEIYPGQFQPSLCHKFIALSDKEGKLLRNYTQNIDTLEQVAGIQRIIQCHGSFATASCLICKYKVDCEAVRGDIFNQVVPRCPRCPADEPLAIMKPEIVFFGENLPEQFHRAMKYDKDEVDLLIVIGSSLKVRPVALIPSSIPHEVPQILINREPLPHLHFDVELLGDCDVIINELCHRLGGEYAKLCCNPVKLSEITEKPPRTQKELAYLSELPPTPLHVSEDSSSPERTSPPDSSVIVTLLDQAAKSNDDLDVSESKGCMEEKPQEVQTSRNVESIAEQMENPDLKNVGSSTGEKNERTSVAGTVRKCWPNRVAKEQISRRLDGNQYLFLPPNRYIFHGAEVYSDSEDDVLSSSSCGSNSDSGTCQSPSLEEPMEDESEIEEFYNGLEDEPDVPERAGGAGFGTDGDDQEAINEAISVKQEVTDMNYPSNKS

SMILES | TSA(without NAD+) / Primary screening (TSA) / delta Tm (K)
COc1cccc(NC(=S)Nc2cccc(S(=O)(=O)N(C)c3ccccc3)c2)c1 | -0.03 K
COc1ccc(NC(=O)COc2ccc(C(=O)NCC34CC5CC(CC(C5)C3)C4)cc2OC)cc1 | -0.34 K
COC(=O)c1cc(-c2csc(NC(=O)c3cccc(NC(=O)c4cnoc4C)c3)n2)c[nH]1 | 0.46 K
CCS(=O)(=O)Nc1ccc(S(=O)(=O)Nc2nccs2)c(OC)c1 | -0.18 K
Cc1nc(N2CCC(C(N)=O)CC2)c2c3c(sc2n1)CCC3 | 0.07 K
CC(=O)Nc1ccc(NC(=O)c2ccccc2SCC(=O)NC23CC4CC(CC(C4)C2)C3)cc1 | -0.21 K
CC(C)Oc1ccc(C(=O)C2=C(O)C(=O)N(CCCN3CCOCC3)C2c2ccncc2)cc1 (stereo not drawn) | -0.07 K
O=C(Nc1cccc(S(=O)(=O)N2CCOCC2)c1)c1cccc(S(=O)(=O)N2CCc3ccccc32)c1 | 0.37 K
O=C(Nc1cccc(-c2nc(C3CC3)no2)c1)c1cccc(NC(=O)C2CCCCC2)c1 | 0.42 K
Cc1ccc(N(C)S(=O)(=O)c2cccc(C(=O)Nc3ccc4c(c3)C(=O)N(C)C4=O)c2)cc1 | 0.45 K
CC(c1ccc(S(N)(=O)=O)cc1)N(C)Cc1nc2ccccc2c(=O)[nH]1 (stereo not drawn) | -0.15 K
CC(=O)Nc1ccc(NC(=O)c2cccc(C(N)=O)c2)cc1C | -0.07 K
Oc1ccccc1/C=N/c1ccccc1O | -0.13 K
Cc1cc(CSc2nc3ccccc3[nH]2)no1 | 0.07 K
Cc1ccc(Nc2nnc(SCC(=O)Nc3cc(C)c(C)cc3[N+](=O)[O-])s2)cc1 | -0.03 K
CN(Cc1nc2ccccc2s1)C(=O)CSc1nnc(CC2CCS(=O)(=O)C2)o1 (stereo not drawn) | -0.13 K
Cc1cc2ccccc2n1CC(=O)NCC(Cc1ccccc1)N(C)C (stereo not drawn) | -0.12 K
O=C(CCl)c1c(-c2ccccc2)[nH]c2ccccc12 | -0.04 K
COc1ccc(CNC(=S)NC2CCCCC2)cc1OC | -0.23 K
Cc1ccc(-n2c(C)c(C)c3c(N)ncnc32)cc1 | 0.02 K
N#C/C(=C\c1[nH]c2ccccc2c1Cl)C(N)=O | -0.13 K
COc1ccccc1NC(=O)c1ccc(NC(=O)COC(=O)C23CC4CC(CC(C4)C2)C3)cc1 | 0.42 K
NC1=Nc2nc3ccccc3n2C(c2ccc(-c3ccc(C(=O)O)cc3)o2)N1 (stereo not drawn) | 1.36 K

SMILES | TSA(without NAD+) / Primary screening (TSA) / delta Tm (K)
COc1ccc(N(C)S(=O)(=O)c2cccc(C(=O)Nc3ccc(C)cc3)c2)cc1 | 0.17 K
CN(c1ccccc1)S(=O)(=O)c1cccc(NC(=O)CNc2cccc3ccccc23)c1 | 0.17 K
O=C1NC(=S)N/C1=C\c1cc(Br)ccc1O | -0.23 K
COc1ccc2[nH]cc(C3CCN(C(=O)c4coc(C)c4)CC3)c2c1 | -0.03 K
CC(C)CCN1C(=O)c2ccc(C(=O)OCC(=O)NC(C)C34CC5CC(CC(C5)C3)C4)cc2C1=O (stereo not drawn) | 0.48 K
O=C(/C=C/c1ccc(F)cc1)NCCCn1ccc2ccccc21 | 0.08 K
CCCNC(=O)Nc1ccc(OC)cc1 | -0.12 K
COc1ccc(N(C)S(=O)(=O)c2cccc(C(=O)Nc3cccc4ccccc34)c2)cc1 | -0.13 K
CCCOC(=O)c1ccc(NC(=O)c2cccc(S(=O)(=O)N(C)c3ccc(OC)cc3)c2)cc1 | 0.35 K
O=C(COC(=O)CNC(=O)C12CC3CC(CC(C3)C1)C2)Nc1ccccc1Cc1ccccc1 | 0.13 K
Cc1nc(N2CCC(NC(N)=O)CC2)c2c3c(sc2n1)CCCC3 | -0.03 K
O=C(Nc1ccc(Oc2ncccn2)cc1)c1ccc(S(=O)(=O)Nc2ccc(F)cc2)cc1 | -0.11 K
O=C1/C(=C\c2ccc(Br)cc2)CC/C1=C/c1ccccc1OC(F)F | -0.08 K
O=C(CC12CC3CC(CC(C3)C1)C2)NN/C=C1/C(=O)N(Cc2ccccc2)C(=O)c2ccccc21 | 0.32 K
O=c1onc(-c2cnccn2)n1Cc1nc2cc([N+](=O)[O-])ccc2o1 | -0.12 K
NC(=O)C1CCN(c2nc(CN3CCCCC3)nc3sc4c(c23)CCC4)CC1 | 0.07 K
O=C(NC1=NCCS1)c1cc(Cl)ccc1O | -0.05 K
CN(c1ccccc1)S(=O)(=O)c1cccc(NC(=O)CCc2c[nH]c3ccccc23)c1 | 0.38 K
Cc1ccc(N(C)S(=O)(=O)c2cccc(C(=O)Nc3ccncc3)c2)cc1 | -0.18 K
O=C(c1cnc2ccccc2n1)N1CCCC1c1nc2ccccc2s1 (stereo not drawn) | -0.04 K
NC(=O)C1CCN(c2ncnc3sc4c(c23)CCCC4)CC1 | 0.28 K
COc1ccc(NC(=O)c2cccc(S(=O)(=O)N(C)c3ccc(OC)cc3)c2)cc1 | 0.03 K
